Experimental data taken from PubChem BioAssay AID2330 (Broad Institute, 2010).
The campaign covered roughly 37,000 compounds. About 2,800 (7.6%) were called active. About 1% were inconclusive and are not listed. Only a selection was taken, and actives are over-represented in it overall. Values without a mark were called inactive. Rule as the data show it: active = inhibition above about 80%; inconclusive = no clear call, values can overlap the other calls; inactive = below that.

Test: NOMO-1 AML cell viability reduction, primary screen, STK33 inhibitor project, CellTiter-Glo luminescence (AID 2330)
Conditions: NOMO-1 AML viability, 72 h, stronger effect = higher value, concentration not given here

SMILES	inhibition
CC(C)NC(=O)Nc1cccc2c1O[C@H](CN(C)S(=O)(=O)c1ccccc1)[C@@H](C)CN([C@@H](C)CO)C2=O	6.74%
Cc1ccc(S(=O)(=O)Nc2ccc3c(c2)C(=O)N([C@@H](C)CO)C[C@@H](C)[C@H](CN(C)Cc2ccc(C(=O)O)cc2)O3)cc1	2.99%
COc1ccc(C)c(Cn2c(-c3nonc3N)nc3ccccc32)c1	112% (active)
CC(C)=CC1C(C(=O)O)C1(C)C (stereo not drawn)	-10.7%
C[C@H]1CN([C@@H](C)CO)C(=O)c2cc(NC(=O)Nc3ccccc3)ccc2O[C@@H]1CN(C)C(=O)Nc1ccccc1	6.27%
CC(C)NC(=O)N(C)C[C@H]1Oc2ccc(NC(=O)CCCCCC(=O)Nc3ccccc3N)cc2CC(=O)N([C@@H](C)CO)C[C@H]1C	7.18%
CCC(Oc1cccc(NC(=O)c2ccccc2[N+](=O)[O-])c1)C(=O)c1ccccc1 (stereo not drawn)	2.87%
COc1ccc(NC(=O)Nc2ccc3c(c2)C(=O)N([C@H](C)CO)C[C@H](C)[C@H](CN(C)C(=O)Nc2c(C)noc2C)OCCCC[C@@H](C)O3)cc1	-10.5%
C[C@@H]1CN([C@H](C)CO)C(=O)c2cc(NC(=O)Cc3ccccc3)ccc2O[C@H]1CN(C)S(=O)(=O)c1cn(C)cn1	4.97%
C[C@@H]1CN([C@H](C)CO)C(=O)c2cccc(NC(=O)c3cnccn3)c2O[C@@H]1CN(C)Cc1ccc(C(=O)Nc2ccccc2N)cc1	126% (active)
CCn1c(SCC(=O)O)nnc1-c1ccc(OC)cc1	-32.5%
Cc1ccc(S(=O)(=O)N(C)C[C@H]2Oc3ccc(NC(=O)Nc4cccc5ccccc45)cc3CC(=O)N([C@H](C)CO)C[C@H]2C)cc1	23.8%
C[C@@H]1CN([C@H](C)CO)C(=O)Cc2cc(NC(=O)Nc3cccc4ccccc34)ccc2O[C@@H]1CN(C)Cc1ccc(C(F)(F)F)cc1	105% (active)
C[C@@H]1CN([C@@H](C)CO)C(=O)Cc2cc(NC(=O)Nc3ccc4c(c3)OCO4)ccc2O[C@@H]1CN(C)C(=O)Nc1ccc2c(c1)OCO2	9.09%
Cc1cccc(N(CC(=O)Nc2cccc([N+](=O)[O-])c2)S(C)(=O)=O)c1C	-1.91%
C[C@@H]1CN([C@@H](C)CO)C(=O)c2cc(NC(=O)Nc3ccccc3)ccc2O[C@H]1CN(C)S(=O)(=O)c1ccccc1	-0.0629%
O=C(Nc1ccc(Cl)cc1C(=O)NCc1ccco1)c1ccco1	31.2%
COc1ccc(NC(=O)Nc2ccc3c(c2)CC(=O)N([C@@H](C)CO)C[C@@H](C)[C@@H](CN(C)Cc2ccc(C(F)(F)F)cc2)O3)cc1	101% (active)
O=C(Nc1cccnc1)c1cc2c(s1)-c1ccccc1CC2	108% (active)
Cc1ccc(S(=O)(=O)N(C)C[C@H]2Oc3ccc(NS(C)(=O)=O)cc3CC(=O)N([C@@H](C)CO)C[C@H]2C)cc1	1.2%
COc1ccc(CN(C)C[C@H]2Oc3c(NC(=O)Nc4ccccc4)cccc3C(=O)N([C@@H](C)CO)C[C@@H]2C)cc1	56.6%
CC[N+]1=C(C)C(C)(C)c2cc(-c3ccccc3)ccc21	123% (active)
CC(C)NC(=O)N(C)C[C@@H]1Oc2c(NC(=O)c3nc4ccccc4s3)cccc2C(=O)N([C@H](C)CO)C[C@H]1C	-10.2%
O=C(Cn1cc(C(=O)C2CC2)c2ccccc21)Nc1ccccc1Cl	3.17%

SMILES	inhibition
Cc1ccc(S(=O)(=O)N(C)C[C@@H]2Oc3ccc(NC(=O)Cc4ccccc4)cc3CC(=O)N([C@H](C)CO)C[C@H]2C)cc1	53.4%
C[C@H]1CN([C@@H](C)CO)C(=O)Cc2cc(NC(=O)C3CCCCC3)ccc2O[C@H]1CN(C)C(=O)Nc1ccc(C(F)(F)F)cc1	11.2%
C[C@@H]1CN([C@@H](C)CO)C(=O)c2cc(NS(=O)(=O)c3cn(C)cn3)ccc2O[C@@H]1CN(C)Cc1ccc(C(=O)Nc2ccccc2N)cc1	5.34%
Cc1ccc(Cn2c(NCc3nc4ccccc4n3C)nc3ccccc32)cc1	7.82%
CCn1c(=O)c2c(n3c(SCC(N)=O)nnc13)-c1ccccc1CC21CCCCC1	98.7% (active)
C[C@H]1CN([C@@H](C)CO)C(=O)Cc2cc(NC(=O)NC3CCCCC3)ccc2O[C@@H]1CN(C)Cc1ccc(Oc2ccccc2)cc1	94.9% (active)
COc1ccccc1NC(=O)CCC(=O)c1ccc(C)cc1	29.1%
Cc1nc(SCC(=O)Nc2ccc(C(=O)O)cc2)[nH]c(=O)c1C	24.5%
Cc1cc(C)c(OCC(=O)Nc2cccnc2)c(Br)c1	5.52%
Cc1ccc(-n2nnnc2-c2cnn(-c3ccccc3)c2C)cc1	29.6%
O=C(CC1SC(=NC2CC3C=CC2C3)NC1=O)Nc1ccccc1Cl (stereo not drawn)	8.48%
C[C@H]1CN([C@@H](C)CO)C(=O)c2cc(NC(=O)Nc3ccccc3)ccc2O[C@H]1CN(C)S(C)(=O)=O	15.5%
O=C(Nc1ccccc1)C(=S)Nc1ccccc1	38.4%
COc1ccc(NC(=O)Nc2ccc3c(c2)CC(=O)N([C@@H](C)CO)C[C@H](C)[C@@H](CN(C)S(=O)(=O)c2cn(C)cn2)O3)cc1	-12.8%
Cc1ccc(S(=O)(=O)Nc2ccc3c(c2)C(=O)N([C@H](C)CO)C[C@H](C)[C@H](CN(C)Cc2ccc(C(=O)Nc4ccccc4N)cc2)OCCCC[C@@H](C)O3)cc1	127% (active)
C[C@H]1CN([C@@H](C)CO)C(=O)c2cccc(NS(=O)(=O)c3ccc(Cl)cc3)c2O[C@@H]1CN(C)Cc1ccc(Oc2ccccc2)cc1	44.7%
C[C@H]1CN([C@@H](C)CO)C(=O)c2cc(NS(=O)(=O)c3ccccc3)ccc2O[C@@H]1CN(C)C(=O)NC1CCCCC1	13.9%
C[C@H]1CN([C@@H](C)CO)C(=O)c2cc(NS(=O)(=O)c3ccc(F)cc3)ccc2O[C@H]1CN(C)CC1CC1	16.3%
C[C@H](CO)N1C[C@H](C)[C@H](CN(C)S(=O)(=O)c2ccccc2)Oc2c(NC(=O)CCCCCC(=O)Nc3ccccc3N)cccc2C1=O	68.1%
C[C@@H]1CN([C@H](C)CO)C(=O)c2cc(NC(=O)Nc3ccc4c(c3)OCO4)ccc2O[C@H]1CN(C)Cc1ccc(-c2ccccc2)cc1	113% (active)
C[C@@H]1CN([C@H](C)CO)C(=O)c2cccc(NC(=O)CCCCCC(=O)Nc3ccccc3N)c2O[C@H]1CN(C)CC1CCCCC1	139% (active)
COC(=O)c1cc(OC)c(OC)cc1NC(=O)COc1ccc(Cl)cc1	15.1%
COC(=O)c1sc(SC)c(-c2ccn(S(=O)(=O)c3ccc(Cl)cc3)n2)c1C	-4.42%
C[C@@H]1CN([C@H](C)CO)C(=O)Cc2cc(NC(=O)c3ccncc3)ccc2O[C@@H]1CN(C)Cc1ccncc1	-19.5%
